Source: PubChem
Pol eta inh-1 = DNA polymerase eta (human) inhibition | Q9Y253 | recombinant Pol eta, fluorescent DNA replication assay | AID 588591 | actives 1.2% (n = 390,000) | Potency, µM (doses to about 114 µM), inactives show top-dose activity change, negative = inhibition, usual class: inhibitors; also: % is scaled to controls: 0 for no effect and ±100 for the full control effect
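Pol eta at 10 nM preincubated with compounds 15 min at room temperature; reaction started with fluorescent substrate (50 nM final) and read kinetically at 0 and 10 min.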
POLI inh = blocks human DNA polymerase iota activity. Q9UNA4. Pol iota fluorescent replication assay, 10 min. Potency, µM (highest dose often 115 µM), without a hit: top-dose activity, negative = inhibition, hits mostly inhibitors. actives 1% (n = 390,000). AID 588590
Target sequence (Q9UNA4 whole entry, looked up): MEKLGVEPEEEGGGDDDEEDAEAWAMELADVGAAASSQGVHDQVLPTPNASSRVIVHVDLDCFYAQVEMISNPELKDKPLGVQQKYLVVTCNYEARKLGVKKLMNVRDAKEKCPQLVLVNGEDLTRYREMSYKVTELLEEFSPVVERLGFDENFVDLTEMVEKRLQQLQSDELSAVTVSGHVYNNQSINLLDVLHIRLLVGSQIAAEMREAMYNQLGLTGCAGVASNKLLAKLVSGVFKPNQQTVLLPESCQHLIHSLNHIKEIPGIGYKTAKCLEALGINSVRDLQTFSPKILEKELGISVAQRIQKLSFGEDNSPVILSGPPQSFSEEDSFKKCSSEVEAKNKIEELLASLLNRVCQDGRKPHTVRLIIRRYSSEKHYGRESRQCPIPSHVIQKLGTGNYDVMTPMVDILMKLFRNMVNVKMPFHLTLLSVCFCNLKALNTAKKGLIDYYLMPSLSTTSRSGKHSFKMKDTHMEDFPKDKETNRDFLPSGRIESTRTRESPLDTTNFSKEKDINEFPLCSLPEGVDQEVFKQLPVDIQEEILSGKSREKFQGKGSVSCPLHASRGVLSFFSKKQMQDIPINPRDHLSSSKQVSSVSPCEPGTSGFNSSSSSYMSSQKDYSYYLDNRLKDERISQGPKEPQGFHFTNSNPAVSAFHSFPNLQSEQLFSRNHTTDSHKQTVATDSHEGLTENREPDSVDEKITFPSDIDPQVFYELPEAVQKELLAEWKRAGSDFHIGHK
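Fluorescent replication assay read twice, at 0 min and 10 min after adding 50 nM (final) substrate. Enzyme (10 nM) and compounds were first incubated 15 min at room temperature; enzyme-free buffer wells were negative controls.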
POLB inh = DNA polymerase beta (human) inhibition. Pol beta primer extension/strand displacement, fluorescence kinetic. Potency, µM (series often up to 114 µM), without a hit: at the top dose activity change, negative = inhibition, most hits filed as inhibitors. actives 1.3% (n = 340,000). AID 485314; also: % is scaled to controls: 0 for no effect and ±100 for the full control effect
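Curves were derived by four-parameter Hill fits of normalized qHTS data. The kinetic fluorescent primer-extension read was taken at 0 and 10 min after 50 nM substrate, following a 15 min room-temperature preincubation of 10 nM enzyme with compounds.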
FEN1 inh-1 = blocks human flap endonuclease 1. Potency, µM (highest dose often 114 µM), inactives show at the top dose activity change, negative = inhibition, usual class: inhibitors. P39748. Recombinant FEN1 flap cleavage, fluorescence, 15 min. AID 588795. actives 0.35% (n = 390,000); also: % is scaled to controls: 0 for no effect and ±100 for the full control effect; nearly all actives have a fitted effect of over 65% in size
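FEN1 at 10 nM preincubated with compounds 15 min at room temperature, then flap DNA substrate added at 50 nM final. Signal read at 0 and 15 min; concentration-response fitted with four-parameter Hill equation.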
Pol kappa inh-1 = DNA polymerase kappa (human) inhibition; Q9UBT6; purified Pol kappa, fluorescent DNA synthesis assay, 10 min; Potency, µM (highest dose often 107 µM), for the others: at the highest dose activity, negative = inhibition, most hits filed as inhibitors; actives 0.53% (n = 400,000); AID 588579; also: % is scaled to controls: 0 for no effect and ±100 for the full control effect
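Pol kappa 10 nM + cpd, 15 min RT; start w/ substrate 50 nM final; fluorescence kinetic read, 0 and 10 min. Neg ctrl: buffer, no enzyme.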
WRN helicase inh-1 = inhibitors of human WRN helicase | Q14191 | WRN helicase unwinding, fluorescent forked duplex, kinetic | Potency, µM (top dose mostly 114 µM), without a hit: at the top dose activity change, negative = inhibition, actives largely listed as inhibitors | actives 0.46% (n = 360,000) | AID 651768; also: % is scaled to controls: 0 for no effect and ±100 for the full control effect; nearly all actives have a fitted effect of over 55% in size
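Primary qHTS, 1536-well format. 20 nM WRN + compound, 15 min RT; start with 100 nM forked fluorophore/quencher duplex, 2 mM ATP (final); kinetic read ex 525/em 598 nm.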
PGK validate = blocks T. brucei phosphoglycerate kinase. shares compounds with Pol kappa inh-1. Potency, µM (doses to about 57.5 µM), for the others: at the top dose activity change, negative = inhibition, hits mostly inhibitors. actives 79% (n = 500). TbPGK coupled GAPDH assay, Kinase-Glo luminescence; also: % is scaled to controls: 0 for no effect and ±100 for the full control effect; nearly all actives have a fitted effect of over 65% in size
POLI cherry-pick = Inhibitors of human DNA polymerase iota, confirmation; actives 77% (n = 1,500); shares compounds with Pol kappa inh-1; AID 720496; Pol iota primer extension, TAMRA/BHQ fluorescence; Potency, µM, actives largely listed as inhibitors
Pol kappa inh-2 = confirmation of human DNA polymerase kappa inhibitors. Potency, µM, usual class: inhibitors. shares compounds with Pol eta inh-1. actives 76% (n = 920). purified Pol-kappa, fluorescent strand-displacement substrate. AID 720501
Pol eta inh-2 = confirmation of human DNA polymerase eta inhibitors; Pol eta primer extension, TAMRA/BHQ fluorescence, 10 min; Potency, µM, usual class: inhibitors; shares compounds with Pol eta inh-1; actives 64% (n = 2,600)
FEN1 inh-2 = FEN1 inhibition, cherry-pick retest; shares compounds with FEN1 inh-1; Potency, µM, actives largely listed as inhibitors; FEN1 flap cleavage, TAMRA/BHQ2 fluorogenic DNA substrate; actives 79% (n = 880); also: nearly all actives have a fitted effect of over 60% in size
WRN helicase inh-2 = WRN helicase inhibition, cherry-pick retest; Potency, µM (top dose mostly 57.1 µM), for the others: at the highest dose activity, negative = inhibition, most hits filed as inhibitors; WRN helicase DNA unwinding, fluorescence kinetic; shares compounds with WRN helicase inh-1; actives 63% (n = 610); also: nearly all actives have a fitted effect of over 65% in size
TO displacement = counter-screen for WRN helicase inhibitors: DNA binding. shares compounds with WRN helicase inh-1. AID 720499. actives 10% (n = 610). thiazole orange DNA binding displacement, fluorescence. Potency, µM (highest dose often 57.1 µM), inactives show at the highest dose activity change, negative = inhibition, most hits filed as inhibitors;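 also: drop in dye fluorescence marks compound binding to DNA; % is scaled to controls: 0 for no effect and ±100 for the full control effect; nearly all actives have a fitted effect of over 60% in size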
BLM helicase inh = BLM helicase inhibition, WRN selectivity check; shares compounds with WRN helicase inh-1; AID 720503; actives 60% (n = 610); Recombinant BLM helicase DNA unwinding, red fluorescence; Potency, µM (top dose mostly 57.1 µM), for inactives: top-dose activity change, negative = inhibition, usual class: inhibitors; also: nearly all actives have a fitted effect of over 60% in size
* marks the source's active call; other numbers are inactive results; i = inactive; ? = inconclusive; / = no result given; [ ] = another dose, or the depositor's remark. Hits are enriched below; roughly 2.4% of the tested compounds scored in any of these assays. Calls follow the shape of the dose curve; as a rule, active = well fitted curve in the direction sought with a large enough effect; inconclusive = small, poorly fitted or top-dose-only effect, or another doubt; inactive = no such curve, though single readings can be large; an effect the other way counts as inactive or inconclusive. Potency is read from the fitted curve at half-maximal effect.

SMILES | Pol eta inh-1 | POLI inh | POLB inh | FEN1 inh-1 | Pol kappa inh-1 | WRN helicase inh-1 | PGK validate | POLI cherry-pick | Pol kappa inh-2 | Pol eta inh-2 | FEN1 inh-2 | WRN helicase inh-2 | TO displacement | BLM helicase inh
COc1ccc(OC)c(/C=N/c2oc(-c3ccco3)c(-c3ccco3)c2C#N)c1 | 79.4µM* | ? | 44.7µM* | -12.6% | 79.4µM* | ? | / | 37.7* | / | 47.8* | / | 21.5µM* | ? | 6.81µM*
CCn1c(CSc2nnc(-c3ccncc3)n2CCOC)nc2cc(C(=O)O)ccc21 | ? | 4.9% | ? | ? | -9.5% | ? | / | / | / | / | / | / | / | /
C=CCN(CC=C)c1ccc(/C=C/c2ccnc3ccccc23)cc1 | / | -4.8% | / | -17.0% | -17.9% | / | / | / | / | / | / | / | / | /
CC1=NN(c2ccccc2)C(=O)C1/C=C1\NC(=S)NC1=O (stereo unspecified) | 3.16µM* | ? | -4.7% | 79.4µM* | 25.1µM* | 28.2µM* | / | 47.4* | 7.52* | 23.9* | / | 8.57µM* | -23.1% | 17.1µM*
C/C(N)=C(/C#N)C(=O)CSc1nnc(Nc2cccc(C)c2)s1 | 20µM* | ? | 39.8µM* | ? | ? | ? | / | 75.2* | / | ? | / | -26.4% | -5.7% | ?
O=C(CCN1C(=O)/C(=C/C=C/c2ccccc2)SC1=S)Nc1cccnc1 | 5.01µM* | ? | 20.0% | -4.3% | -4.3% | ? | / | 9.47* | / | / | / | ? | 10.0% | ?
COc1ccc(Nc2nc3c(S(=O)(=O)c4ccc(Br)cc4)nnn3c3ccsc23)c(OC)c1 | 11.5% | -2.3% | 8.1% | 13.4% | -3.7% | / | / | / | / | / | / | / | / | /
O=C(C[n+]1ccnc2ccccc21)c1ccc(Br)cc1 | / | 46.5% | / | 0.2% | 7.9% | / | / | / | / | / | / | / | / | /
CC1=C(C(=O)Nc2ccccc2)C(c2ccc[nH]2)n2ncnc2N1 (stereo unspecified) | / | ? | 8.91µM* | ? | ? | / | / | 8.44* | 3.36* | 8.49* | 75.7* | 7.64µM* | ? | 1.08µM*
O=c1cc(-c2ccccc2Cl)oc2c([N+](=O)[O-])ccc(O)c12 | / | / | / | / | -6.5% | / | / | / | / | / | / | / | / | /
COc1ccc(NS(=O)(=O)c2ccc3c(c2)[C@H]2C=CC[C@H]2[C@@H](c2ccc(C(=O)O)cc2)N3)cc1 | 2.82µM* | ? | 20µM* | 20µM* | 10µM* | 39.8µM* | 18.3µM* | 23.8* | 2.38* | 9.53* | 37.9* | 21.5µM* | -20.9% | 27.1µM*
O=C(c1cccc(-n2cccc2)c1)N1CCN(S(=O)(=O)c2ccccc2)CC1 | 8.91µM* | 8.91µM* | / | ? | 17.8µM* | 17.8µM* | / | 4.23* | / | 8.49* | / | 4.29µM* | ? | 1.08µM*
N#CNC(=O)c1ccc(-n2cccc2/C=C2\NC(=O)N(CC(=O)Nc3cccc(F)c3)C2=O)cc1 | / | / | / | / | / | / | / | 29.9* | 13.4* | 42.6* | 33.8* | 10.8µM* | 9.61µM* | 4.82µM*
COc1ccc(/C=N/NC(=O)c2ccccc2OC)cc1COc1ccccc1[N+](=O)[O-] | -14.6% | -29.3% | ? | 2.9% | -1.1% | ? | / | / | / | / | / | ? | -4.6% | -20.3%
Nc1nc2ncc(=O)[nH]c2c(=O)[nH]1 | / | / | / | / | -9.0%[60.1 µM] | / | / | / | / | / | / | / | / | /
O=C1N/C(=C/c2cccn2-c2ccccc2)C(=O)N1Cc1ccc(F)cc1 | 2.8% | 30.4% | -11.9% | 0.9% | -1.8% | 4.4% | / | / | / | / | / | / | / | /
O=C(O)c1ccc(-n2cccc2/C=C2/NC(=O)N(c3ccccc3)C2=O)cc1 | 2.82µM* | 3.16µM* | ? | ? | 22.4µM* | 35.5µM* | 5.8µM* | 3.36* | / | 5.36* | / | 15.2µM* | -7.8% | 7.64µM*
COc1cc(C2C(C#N)=C(N)Oc3cc(O)ccc32)cc2c1OCO2 (stereo unspecified) | -7.0% | -0.2% | 14.7% | -9.1% | -12.2% | -7.1% | / | / | / | / | / | / | / | /
O=C(O)c1ccc(-n2cccc2/C=C2\SC(=O)N(Cc3ccc(Cl)cc3)C2=O)cc1 | / | / | / | / | / | / | / | 42.3* | / | 15.1* | 75.7* | 9.61µM* | -28.1% | 8.57µM*
CCN(CC)CCCNc1nc2cc(OC)c(OC)cc2c2nc(-c3ccccc3)nn12 | ? | 7.94µM* | 11.2µM* | 12.6µM* | ? | 35.5µM* | / | 37.7* | / | / | 6.75* | 17.1µM* | -9.1% | 24.6%
Cc1nc(S/C(=C\c2ccc(-c3ccc(C(=O)O)c(Cl)c3)o2)C(=O)O)n[nH]1 | 5.01µM* | 3.16µM* | 10µM* | ? | 8.91µM* | 39.8µM* | 14.6µM* | 16.8* | / | 5.36* | 42.6* | 1.21µM* | ? | 19.2µM*
COc1cc(/C=C2/C(=O)N(c3ccc(C)c(C)c3)N=C2C)cc([N+](=O)[O-])c1O | -14.5% | -11.8% | 6.4% | 1.4% | 13.3% | -11.5% | / | / | / | / | / | / | / | /
